# Inconclusive results are not listed. Active and inactive are the calls of the source. Calls come from the whole dose curve; as a rule, active = well fitted inhibition curve with a large enough effect; inconclusive = small, poorly fitted or top-dose-only effect; inactive = flat fitted curve, though single readings scatter.
# System: CP237
# Test: qHTS profiling for inhibitors of Plasmodium falciparum proliferation (AID 504749); note: nearly all actives have a fitted effect of over 60% in size;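 for activity, negative = inhibition: 0% = DMSO vehicle and full inhibition = artemisinin control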
# Details: P. falciparum in erythrocytes, SYBR Green DNA, 72 h; series mostly up to 28.7 µM; activity, negative = inhibition: at the top concentration
# Method in brief: (§1)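 Each compound contacts P. falciparum-infected red blood cells for 72 h at 37 C; lysis buffer (Tris, EDTA, saponin, Triton X, SYBR Green I) is added and fluorescence measured next morning; values normalized to controls.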
# Potency is the fitted concentration of half-maximal effect.
Compound,"activity, negative = inhibition",Potency
COC(=O)Nc1nc2ccc(Sc3ccccc3)cc2[nH]1,0.713% [at 12.8 µM] (inactive),–
Cc1noc(NS(=O)(=O)c2ccc(N)cc2)c1C,-9.38% (inactive),–
CC(C)NCC(O)c1ccc(NS(C)(=O)=O)cc1 (stereo not drawn),–,inactive
Nc1ccc(S(=O)(=O)Nc2ccccn2)cc1,2.28% [at 12.8 µM] (inactive),–
C[C@]12C=CC(=O)C=C1CC[C@@H]1[C@@H]2C(=O)C[C@@]2(C)[C@H]1CC[C@]2(O)C(=O)CO,3.89% (inactive),–
CC(=O)Oc1ccccc1C(=O)Nc1ncc([N+](=O)[O-])s1,–,12600 nM (active)
NCCCC(O)(P(=O)(O)O)P(=O)(O)O,3.43% (inactive),–

# System: CP238
# Test: as above
# Details: P. falciparum in erythrocytes, SYBR Green DNA, 72 h; series mostly up to 28.7 µM; activity, negative = inhibition: at the top concentration
# Method in brief: as §1
Compound,Potency,"activity, negative = inhibition"
N=C(N)c1ccc(OCCCCCOc2ccc(C(=N)N)cc2)cc1,2240 nM (active),–
OC(Cn1cncn1)(Cn1cncn1)c1ccc(F)cc1F,–,-0.557% (inactive)
CCOC(=O)c1ccc(OC(=O)CCCCCN=C(N)N)cc1,–,-4.34% [at 12.8 µM] (inactive)
CN(CCOc1ccc(CC2SC(=O)NC2=O)cc1)c1ccccn1 (stereo not drawn),–,4.91% (inactive)
CC(C)(C#N)c1cc(Cn2cncn2)cc(C(C)(C)C#N)c1,–,-4.38% (inactive)
NC(=O)c1cccnc1,–,4.42% (inactive)
COc1nc(N)nc2c1ncn2[C@@H]1O[C@H](CO)[C@@H](O)[C@@H]1O,–,-13.3% (inactive)
S=P(N1CC1)(N1CC1)N1CC1,–,0.681% (inactive)
CN1CCN(c2c(F)cc3c(=O)c(C(=O)O)cn(CCF)c3c2F)CC1,–,9.35% (inactive)
COc1ccc(-c2ccc3cc(C(=O)O)ccc3c2)cc1C12CC3CC(CC(C3)C1)C2,–,4.27% (inactive)
Cc1nnc(NS(=O)(=O)c2ccc(N)cc2)s1,–,13.9% (inactive)
Cc1ccnc2c1NC(=O)c1cccnc1N2C1CC1,–,3.07% (inactive)
Nc1[nH]c(=O)ncc1F,–,6.81% [at 12.8 µM] (inactive)
NC(N)=NC(N)=NCCc1ccccc1,inactive,–
Nc1nc(N)nc(-c2cc(Cl)ccc2Cl)n1,–,1.63% (inactive)
Cc1cccc(Nc2ccncc2S(=O)(=O)NC(=O)NC(C)C)c1,–,2.21% [at 12.8 µM] (inactive)
O=P(O)(O)C(O)(Cc1cccnc1)P(=O)(O)O,–,3.85% (inactive)
CCOCC(O)COc1ccc(NC(=O)CC[S+](C)C)cc1 (stereo not drawn),–,0.46% (inactive)
Cc1cccc(N(C)C(=S)Oc2ccc3ccccc3c2)c1,–,-11% [at 12.8 µM] (inactive)
CN(C)CCc1c[nH]c2ccc(CS(=O)(=O)N3CCCC3)cc12,–,0.0573% (inactive)
N[C@@H](C(=O)N[C@@H]1C(=O)N2C(C(=O)O)=C(Cl)CS[C@H]12)c1ccccc1,–,0.819% (inactive)
COC(=O)Nc1nc2ccc(Sc3ccccc3)cc2[nH]1,–,-1.1% [at 12.8 µM] (inactive)
Cc1noc(NS(=O)(=O)c2ccc(N)cc2)c1C,–,1.05% (inactive)
CC(C)NCC(O)c1ccc(NS(C)(=O)=O)cc1 (stereo not drawn),inactive,–
Nc1ccc(S(=O)(=O)Nc2ccccn2)cc1,–,1.66% [at 12.8 µM] (inactive)
C[C@]12C=CC(=O)C=C1CC[C@@H]1[C@@H]2C(=O)C[C@@]2(C)[C@H]1CC[C@]2(O)C(=O)CO,–,7.51% (inactive)
CC(=O)Oc1ccccc1C(=O)Nc1ncc([N+](=O)[O-])s1,–,-3.53% (inactive)
NCCCC(O)(P(=O)(O)O)P(=O)(O)O,–,3.93% (inactive)

# System: CP247
# Test: as above
# Details: P. falciparum in erythrocytes, SYBR Green DNA, 72 h; series mostly up to 28.7 µM; activity, negative = inhibition: at the top concentration
# Method in brief: as §1
Compound,Potency,"activity, negative = inhibition"
N=C(N)c1ccc(OCCCCCOc2ccc(C(=N)N)cc2)cc1,1120 nM (active),–
OC(Cn1cncn1)(Cn1cncn1)c1ccc(F)cc1F,–,5.52% (inactive)
CCOC(=O)c1ccc(OC(=O)CCCCCN=C(N)N)cc1,–,-7.11% [at 12.8 µM] (inactive)
CN(CCOc1ccc(CC2SC(=O)NC2=O)cc1)c1ccccn1 (stereo not drawn),–,-19.9% (inactive)
CC(C)(C#N)c1cc(Cn2cncn2)cc(C(C)(C)C#N)c1,–,6.19% (inactive)
NC(=O)c1cccnc1,–,1.37% (inactive)
COc1nc(N)nc2c1ncn2[C@@H]1O[C@H](CO)[C@@H](O)[C@@H]1O,–,0.0796% (inactive)
S=P(N1CC1)(N1CC1)N1CC1,–,5.7% (inactive)
CN1CCN(c2c(F)cc3c(=O)c(C(=O)O)cn(CCF)c3c2F)CC1,–,-8.98% (inactive)
COc1ccc(-c2ccc3cc(C(=O)O)ccc3c2)cc1C12CC3CC(CC(C3)C1)C2,–,3.27% (inactive)
Cc1nnc(NS(=O)(=O)c2ccc(N)cc2)s1,–,11.6% (inactive)
Cc1ccnc2c1NC(=O)c1cccnc1N2C1CC1,–,2.63% (inactive)
Nc1[nH]c(=O)ncc1F,–,5.08% [at 12.8 µM] (inactive)
NC(N)=NC(N)=NCCc1ccccc1,inactive,–
Nc1nc(N)nc(-c2cc(Cl)ccc2Cl)n1,–,-2.92% (inactive)
Cc1cccc(Nc2ccncc2S(=O)(=O)NC(=O)NC(C)C)c1,–,3.55% [at 12.8 µM] (inactive)
O=P(O)(O)C(O)(Cc1cccnc1)P(=O)(O)O,–,6% (inactive)
CCOCC(O)COc1ccc(NC(=O)CC[S+](C)C)cc1 (stereo not drawn),–,7.6% (inactive)
Cc1cccc(N(C)C(=S)Oc2ccc3ccccc3c2)c1,–,3.29% [at 12.8 µM] (inactive)
CN(C)CCc1c[nH]c2ccc(CS(=O)(=O)N3CCCC3)cc12,–,-4.35% (inactive)
N[C@@H](C(=O)N[C@@H]1C(=O)N2C(C(=O)O)=C(Cl)CS[C@H]12)c1ccccc1,–,6.79% (inactive)
COC(=O)Nc1nc2ccc(Sc3ccccc3)cc2[nH]1,–,3.35% [at 12.8 µM] (inactive)
Cc1noc(NS(=O)(=O)c2ccc(N)cc2)c1C,–,8.04% (inactive)
CC(C)NCC(O)c1ccc(NS(C)(=O)=O)cc1 (stereo not drawn),inactive,–
Nc1ccc(S(=O)(=O)Nc2ccccn2)cc1,–,5.12% [at 12.8 µM] (inactive)
C[C@]12C=CC(=O)C=C1CC[C@@H]1[C@@H]2C(=O)C[C@@]2(C)[C@H]1CC[C@]2(O)C(=O)CO,–,7% (inactive)
CC(=O)Oc1ccccc1C(=O)Nc1ncc([N+](=O)[O-])s1,–,-20.6% (inactive)
NCCCC(O)(P(=O)(O)O)P(=O)(O)O,–,2.17% (inactive)

# From PubChem BioAssay (NCATS)
